This is part of a sample that, as a whole, favours compounds with a hit. Of some 83,000 tested, about 20% had one in any assay.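 Testing used 96-well plates and a 48-hour single-concentration exposure. Example: -40 means 40% of the starting cells died.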 Activity calls are given as the source filed them. Rule for the calls: active = growth percent below 10; inactive = the rest.
What was measured:
Experiment in all cases: NCI-60 one-dose screen, 48 h (100 = growth as untreated, 0 = no growth, -100 = all killed)
Conditions in all cases: 10 µM unless noted
DU-145 prostate = test system: DU-145 prostate
K-562 leukemia = test system: K-562 leukemia
MALME-3M melanoma = test system: MALME-3M melanoma
MDA-MB-231 breast = test system: MDA-MB-231 breast
RXF 393 renal = test system: RXF 393 renal
SF-268 CNS = test system: SF-268 CNS
SF-295 CNS = test system: SF-295 CNS
SF-539 CNS = test system: SF-539 CNS
UACC-257 melanoma = test system: UACC-257 melanoma
M14 melanoma = test system: M14 melanoma

Measured: growth

Cc1ccc(Nc2nnc(-c3ccc(Cl)cc3)o2)c(C)c1
inactive: DU-145 prostate 93.5% | K-562 leukemia 24.8% | MALME-3M melanoma 62.1% | MDA-MB-231 breast 76.3% | RXF 393 renal 93.8% | SF-268 CNS 90.3% | SF-295 CNS 80.7% | SF-539 CNS 79% | UACC-257 melanoma 87.8% | M14 melanoma 57.6%

Nc1nc(=O)c2ccccc2s1
inactive: DU-145 prostate 124% | K-562 leukemia 122% | MALME-3M melanoma 110% | MDA-MB-231 breast 109% | RXF 393 renal 118% | SF-268 CNS 113% | SF-295 CNS 105% | UACC-257 melanoma 118%

CN(C)CCCC(C#N)c1ccccc1 (stereo unspecified)
inactive: DU-145 prostate 122% | K-562 leukemia 99.1% | MALME-3M melanoma 131% | MDA-MB-231 breast 112% | RXF 393 renal 115% | SF-268 CNS 114% | SF-295 CNS 110% | UACC-257 melanoma 104% | M14 melanoma 104%

NC(=N\N=C/c1ccc(O)cc1)/C(N)=N\N=C/c1ccc(O)cc1
inactive: DU-145 prostate 63% | K-562 leukemia 23.7% | MALME-3M melanoma 65.3% | MDA-MB-231 breast 64.8% | RXF 393 renal 105% | SF-268 CNS 58.4% | SF-295 CNS 29.2% | UACC-257 melanoma 85.4% | M14 melanoma 39.5%

O=C(O)C1CCCCN1c1nc(Cl)nc(Cl)n1 (stereo unspecified)
inactive: DU-145 prostate 107% | K-562 leukemia 103% | MALME-3M melanoma 108% | MDA-MB-231 breast 110% | RXF 393 renal 113% | SF-268 CNS 99.2% | SF-295 CNS 101% | SF-539 CNS 92.6% | UACC-257 melanoma 100% | M14 melanoma 108%

COc1ccc(NC(=O)c2cc(OC)c(OC)c(OC)c2)cc1O
inactive: DU-145 prostate 36.6% | K-562 leukemia 27.7% | MALME-3M melanoma 46.5% | MDA-MB-231 breast 58.5% | RXF 393 renal 46.4% | SF-268 CNS 44.1% | SF-295 CNS 35.5% | SF-539 CNS 21.5% | UACC-257 melanoma 58.2% | M14 melanoma 36%

O=C1c2c(c3c4ccccc4n(CCCCCCBr)c3c3[nH]c4ccccc4c23)C(=O)N1O
active: K-562 leukemia 8.97% | MALME-3M melanoma -20% | MDA-MB-231 breast -13.8% | SF-295 CNS 4.87% | SF-539 CNS -6%
inactive: DU-145 prostate 22.6% | RXF 393 renal 29.1% | SF-268 CNS 24.7% | M14 melanoma 15.5%

O=C1Nc2ccc(Cl)cc2C12Nc1cc(Cl)ccc1S2 (stereo unspecified)
active: RXF 393 renal -8.23%
inactive: DU-145 prostate 96.5% | K-562 leukemia 39.2% | MALME-3M melanoma 74.2% | MDA-MB-231 breast 83.2% | SF-268 CNS 88.3% | SF-295 CNS 106% | SF-539 CNS 87.9% | UACC-257 melanoma 129% | M14 melanoma 93.9%

NC(=O)c1c(NC(=S)Nc2ccc(OC(F)(F)F)cc2)sc2c1CCC1(C2)OCCO1
inactive: DU-145 prostate 112% | K-562 leukemia 94.6% | MALME-3M melanoma 109% | MDA-MB-231 breast 98.9% | RXF 393 renal 116% | SF-268 CNS 103% | SF-295 CNS 93.4% | SF-539 CNS 99% | UACC-257 melanoma 97.1% | M14 melanoma 97.2%

CCN(CC)CCC(CNc1ccnc2cc(Cl)ccc12)c1ccccc1 (stereo unspecified)
inactive: DU-145 prostate 89.4% | MDA-MB-231 breast 43% | SF-268 CNS 78.3%
active: K-562 leukemia 2.5% | MALME-3M melanoma -47.1% | RXF 393 renal -21% | SF-295 CNS -21.4% | SF-539 CNS -15.2% | UACC-257 melanoma -78.2% | M14 melanoma -83.9%

O=Nc1c(-c2cccc([N+](=O)[O-])c2)nc2ncccn12
inactive: DU-145 prostate 73.5% | K-562 leukemia 10.5% | MALME-3M melanoma 85.2% | MDA-MB-231 breast 111% | SF-268 CNS 92.2% | SF-295 CNS 107% | SF-539 CNS 91% | UACC-257 melanoma 79.3% | M14 melanoma 76.9%
active: RXF 393 renal -3.85%

O=c1[nH]c(-c2ccccc2)nc(CN2CCCCC2)c1O
inactive: DU-145 prostate 113% | K-562 leukemia 112% | MALME-3M melanoma 128% | MDA-MB-231 breast 102% | RXF 393 renal 120% | SF-268 CNS 105% | SF-295 CNS 121% | SF-539 CNS 108% | UACC-257 melanoma 113% | M14 melanoma 108%

COc1c2occc2c(OC)c2c(=O)c(-c3cc(-c4ccc(F)cc4)c(C#N)c(N)n3)c(C)oc12
inactive: DU-145 prostate 30.3% | K-562 leukemia 19.5% | MALME-3M melanoma 88.8% | MDA-MB-231 breast 30% | RXF 393 renal 44.4% | SF-268 CNS 35.5% | SF-295 CNS 56.5% | SF-539 CNS 67.7% | M14 melanoma 70.6%

COc1cc(-c2nn(-c3cccc(NC(=O)Nc4cc(C(F)(F)F)cc(C(F)(F)F)c4)c3)cc2-c2ccncc2)ccc1Cl
active: DU-145 prostate 3.89% | K-562 leukemia -10.7% | MALME-3M melanoma -10.7% | MDA-MB-231 breast -92% | RXF 393 renal -68.1% | SF-268 CNS -46.3% | SF-539 CNS -53.5% | UACC-257 melanoma -45.1%

CCC(=O)OC1=CN2C(=NC(c3ccc(N)cc3)=CC2c2cc(OC)c(OC)c(OC)c2)S1 (stereo unspecified)
active: DU-145 prostate -16.6% | K-562 leukemia 6.1%
inactive: MALME-3M melanoma 63.7% | MDA-MB-231 breast 67.1% | RXF 393 renal 35.1% | SF-268 CNS 60.8% | SF-539 CNS 43.8% | UACC-257 melanoma 37.1% | M14 melanoma 52.5%

O=C1/C(=C/c2ccc(Cl)cc2)CN(Cc2cn(CCNc3ccnc4cc(Cl)ccc34)nn2)C/C1=C\c1ccc(Cl)cc1
active: DU-145 prostate -97.3% | K-562 leukemia -34.5% | MALME-3M melanoma -69.5% | MDA-MB-231 breast -43.2% | RXF 393 renal -94.5% | SF-268 CNS -78% | SF-539 CNS -97% | UACC-257 melanoma -92.1% | M14 melanoma -70.5%

CC(C)(C)NCCC(O)c1cc2c(Cl)cc(Cl)cc2c2cc(C(F)(F)F)ccc12 (stereo unspecified)
active: DU-145 prostate -95.1% | K-562 leukemia -72.2% | MALME-3M melanoma -53.3% | MDA-MB-231 breast -74.4% | RXF 393 renal -95.9% | SF-268 CNS -88.6% | SF-539 CNS -82.2% | UACC-257 melanoma -81.7% | M14 melanoma -77.4%

Cc1ccc(S(=O)(=O)NCCNc2nccc(-c3c(-c4ccc(O)cc4)nc4sccn34)n2)cc1
inactive: DU-145 prostate 102% | K-562 leukemia 81.7% | MALME-3M melanoma 95.6% | MDA-MB-231 breast 97.7% | RXF 393 renal 92.2% | SF-268 CNS 95.6% | SF-539 CNS 107% | UACC-257 melanoma 108% | M14 melanoma 93.3%

CN(C)CCCN(c1nc(C(Cl)(Cl)Cl)ns1)c1nc(C(Cl)(Cl)Cl)ns1
active: K-562 leukemia 0.874% | M14 melanoma -19%
inactive: DU-145 prostate 75% | MALME-3M melanoma 44.8% | MDA-MB-231 breast 39.4% | RXF 393 renal 36.8% | SF-268 CNS 34.3% | SF-539 CNS 73.2% | UACC-257 melanoma 19.8%

CN(C)c1ncnc2c1ccn2C1OC(CO)C(O)C1O (stereo unspecified)
inactive: K-562 leukemia 50.4% | MALME-3M melanoma 133% | RXF 393 renal 67.9% | SF-268 CNS 40.1% | SF-539 CNS 67.8% | UACC-257 melanoma 111% | M14 melanoma 58.7%
active: DU-145 prostate 3.87% | MDA-MB-231 breast 0.0846%

O=c1cc(Cc2ccc([N+](=O)[O-])cc2)[nH]c(=O)[nH]1
inactive: DU-145 prostate 119% | K-562 leukemia 111% | MALME-3M melanoma 99.9% | MDA-MB-231 breast 110% | RXF 393 renal 109% | SF-268 CNS 106% | SF-295 CNS 122% | UACC-257 melanoma 109% | M14 melanoma 104%

COc1cc(-c2nn(-c3cccc(NC(=O)Nc4ccc(Cl)c(C(F)(F)F)c4)c3)cc2-c2ccncc2)ccc1Cl
inactive: DU-145 prostate 20.3% | SF-268 CNS 13.8%
active: K-562 leukemia 3.8% | MALME-3M melanoma -14.9% | MDA-MB-231 breast -52.4% | RXF 393 renal -27.8% | SF-539 CNS 6.56% | UACC-257 melanoma -37.6%

Fc1ccc(CNCCNc2ncnc3c2cnn3-c2ccccc2)cc1
inactive: DU-145 prostate 114% | K-562 leukemia 83.3% | MALME-3M melanoma 92.4% | MDA-MB-231 breast 79% | RXF 393 renal 74.6% | SF-268 CNS 92.3% | SF-539 CNS 100% | UACC-257 melanoma 85.6% | M14 melanoma 103%

O=S(=O)(NCCNc1nccc(-c2c(-c3cccc(O)c3)nc3sccn23)n1)c1ccc(F)cc1
inactive: DU-145 prostate 78.6% | K-562 leukemia 47.8% | MALME-3M melanoma 18.3% | MDA-MB-231 breast 77.6% | RXF 393 renal 52.5% | SF-268 CNS 73.3% | SF-539 CNS 96.5% | M14 melanoma 27.3%
active: UACC-257 melanoma -0.678%

COC(=O)c1cc(=O)nc(N/N=C/c2ccco2)s1
inactive: DU-145 prostate 112% | K-562 leukemia 101% | MALME-3M melanoma 108% | MDA-MB-231 breast 117% | RXF 393 renal 102% | SF-268 CNS 106% | SF-539 CNS 108% | UACC-257 melanoma 117% | M14 melanoma 121%

COc1ccc(C2C=C(c3ccc(N)cc3)N=C3SC=CN32)cc1OC (stereo unspecified)
inactive: DU-145 prostate 107% | K-562 leukemia 97.5% | MALME-3M melanoma 92.8% | MDA-MB-231 breast 123% | RXF 393 renal 110% | SF-268 CNS 104% | SF-539 CNS 99.9% | UACC-257 melanoma 103% | M14 melanoma 106%

Cn1c2ccc(Br)cc2c2c3c(c4c5ccccc5[nH]c4c21)C(=O)N(O)C3=O
active: DU-145 prostate -71.1% | K-562 leukemia -8.92% | MALME-3M melanoma -85% | MDA-MB-231 breast -74.1% | RXF 393 renal -99.5% | SF-268 CNS -45.7% | SF-539 CNS -92.6% | UACC-257 melanoma -33.7% | M14 melanoma -78.2%

O=C(Nc1cccc(-n2cc(-c3ccncc3)c(-c3ccc(Cl)c(O)c3)n2)c1)c1ccc(N2CCOCC2)c(C(F)(F)F)c1
inactive: DU-145 prostate 52.7% | MALME-3M melanoma 10.7% | MDA-MB-231 breast 23.4% | SF-268 CNS 55.5% | SF-539 CNS 41.6% | UACC-257 melanoma 38.9% | M14 melanoma 22.7%
active: K-562 leukemia 7.96% | RXF 393 renal -26%

COc1cc(-c2nn(-c3cccc(NC(=O)Nc4ccc(Cl)c(Cl)c4)c3)cc2-c2ccncc2)ccc1Cl
active: K-562 leukemia 3.63% | MALME-3M melanoma -19.9% | MDA-MB-231 breast -40.1% | RXF 393 renal -22.8% | UACC-257 melanoma -36.6% | M14 melanoma 0.293%
inactive: DU-145 prostate 20% | SF-268 CNS 17.9% | SF-539 CNS 12.3%
